{
  "source": "PubChem BioAssay (EPA / NIEHS)",
  "note": "The source made the active and inactive calls. The calls were made as follows: active = hit-call score of the fitted dose curve at least 0.9, where 1 is the maximum; inactive = score below 0.9.",
  "data": [
    {"experiment": "CCTE_Harrill_HTTr_Viability_MCF7: CCTE's 6-hour Cell Viability Assessment for the High-Throughput Transcriptomics (HTTr) Platform, in MCF-7 cells cultured in DMEM + 10% fetal bovine serum, Harrill Lab (AID 2284010)", "from_the_text": "This is a cell-based assay that evaluates cell viability using high content imaging to evaluate membrane integrity using propidium iodide dye exclusion in a 384 well format.One of seven assay components measured from the CCTE_Harrill_HTTr_Viability assay. This was part of a full screening experiment. This is a cell-based assay that evaluates cell viability in MCF-7 cells cultured in DMEM + 10% fetal bovine serum. High content imaging is used to evaluate membrane integrity using propidium iodide dye exclusion. Measurements are taken at 6 hours after chemical dosing in 384-well format.The assay component endpoint CCTE_Harrill_HTTr_Viability_MCF7 was analyzed with bidirectional fitting relation to DMSO as the negative control and baseline of activity. Using a type of viability reporter, gain-of-signal activity can be used to evaluate membrane integrity using propidium iodide dye exclusion to understand changes in cytotoxicity. To generalize the intended target to other relatable targets, this assay endpoint is annotated to cell cycle, where the subfamily is cytotoxicity.\nChemicals were tested in MCF7 cells in an eight point dilution series with a six hour exposure duration.", "values": [
      {"smiles": "Clc1ccc(Cl)c(Cl)c1Cl", "outcome": "inactive"},
      {"smiles": "O=C(Nc1ccccc1)c1cc([N+](=O)[O-])ccc1Cl", "outcome": "inactive"},
      {"smiles": "CCC(C)CCCC(C)(C)O", "note": "(stereo not given)", "outcome": "inactive"},
      {"smiles": "c1ccc2c(c1)c1cccc3ccc4cccc2c4c31", "outcome": "inactive"},
      {"smiles": "NCCCCCCN", "outcome": "inactive"},
      {"smiles": "CCC(=O)OCc1ccccc1", "outcome": "inactive"},
      {"smiles": "CC(CN1c2ccccc2Sc2ccccc21)N(C)C", "note": "(stereo not given)", "outcome": "inactive"},
      {"smiles": "Cc1c(Cl)c(=O)oc2cc(O)ccc12", "outcome": "inactive"},
      {"smiles": "Clc1ccc2c(c1)C(N1CCNCC1)=Nc1ccccc1O2", "outcome": "inactive"},
      {"smiles": "COc1cc2ncnc(Nc3cccc(Cl)c3)c2cc1OC", "outcome": "inactive"},
      {"smiles": "CNCCCC12CCC(c3ccccc31)c1ccccc12", "AC50": "47.3 µM (active)"},
      {"smiles": "O=C1C(c2[nH]c3ccc(S(=O)(=O)O)cc3c2O)=Nc2ccc(S(=O)(=O)O)cc21", "outcome": "inactive"},
      {"smiles": "CCCCCCCCC=O", "outcome": "inactive"},
      {"smiles": "CC1(C)[C@@H]2CC[C@@]1(C)[C@H](O)C2", "outcome": "inactive"},
      {"smiles": "O=C(O)c1ccc(C(=O)O)cc1", "outcome": "inactive"},
      {"smiles": "CC(C)=CCO", "outcome": "inactive"},
      {"smiles": "C[C@]12CC[C@H]3[C@@H](CCC4=CC(=O)CC[C@@]43C)[C@@H]1CC[C@@H]2C(=O)CO", "outcome": "inactive"},
      {"smiles": "CNC[C@H](O)c1cccc(O)c1", "outcome": "inactive"},
      {"smiles": "C=O", "outcome": "inactive"},
      {"smiles": "CC(C)C[C@H]1C(=O)N2CCC[C@H]2[C@]2(O)O[C@](NC(=O)[C@@H]3C=C4c5cccc6[nH]c(Br)c(c56)C[C@H]4N(C)C3)(C(C)C)C(=O)N12", "outcome": "inactive"},
      {"smiles": "N#Cc1ccc(CC(=NNC(=O)Nc2ccc(OC(F)(F)F)cc2)c2cccc(C(F)(F)F)c2)cc1", "outcome": "inactive"},
      {"smiles": "CC(C)[C@H]1CC[C@@H](C)CC1=O", "outcome": "inactive"},
      {"smiles": "COc1ccc(O)cc1", "outcome": "inactive"},
      {"smiles": "CCCCNC(=O)NS(=O)(=O)c1ccc(C)cc1", "outcome": "inactive"},
      {"smiles": "CCCCN", "outcome": "inactive"},
      {"smiles": "CC(CCO)CCc1ccccc1", "note": "(stereo not given)", "outcome": "inactive"},
      {"smiles": "CC1(C)CCC(C)(C)c2cc(C(=O)Nc3ccc(C(=O)O)cc3)ccc21", "outcome": "inactive"},
      {"smiles": "c1ccc2sc(SN(C3CCCCC3)C3CCCCC3)nc2c1", "outcome": "inactive"},
      {"smiles": "CCCCCCCCCCCCOCCO", "outcome": "inactive"},
      {"smiles": "CCCCCCCCCC=O", "outcome": "inactive"},
      {"smiles": "Cc1c(N(C)C)c(=O)n(-c2ccccc2)n1C", "outcome": "inactive"},
      {"smiles": "Cc1ccc(C(=O)c2cc(O)c(O)c([N+](=O)[O-])c2)cc1", "outcome": "inactive"},
      {"smiles": "O=C(O)c1ccc([N+](=O)[O-])cc1", "outcome": "inactive"},
      {"smiles": "O=C(O)CN(CCN(CC(=O)O)CC(=O)O)CCN(CC(=O)O)CC(=O)O", "outcome": "inactive"},
      {"smiles": "CC(=O)C(=O)O", "outcome": "inactive"},
      {"smiles": "CC(C)Oc1ccccc1O", "outcome": "inactive"},
      {"smiles": "NC(N)=NC(=O)c1nc(Cl)c(N)nc1N", "outcome": "inactive"},
      {"smiles": "C[C@H]1C[C@@H]2[C@H]([C@@H](O)C[C@@]3(C)[C@H]2CC[C@]3(O)C(=O)CO)[C@@]2(C)C=CC(=O)C=C12", "outcome": "inactive"},
      {"smiles": "O=C(O)COCCN1CCN(C(c2ccccc2)c2ccc(Cl)cc2)CC1", "note": "(stereo not given)", "outcome": "inactive"},
      {"smiles": "CC(=O)O[C@]1(C(C)=O)CC[C@H]2[C@@H]3C[C@H](C)C4=CC(=O)CC[C@]4(C)[C@H]3CC[C@@]21C", "outcome": "inactive"}
    ]}
  ]
}
